A selection: hits, their analogues and other compounds. The true share with any hit is near 6.8%.
Pf Dd2 inh – P. falciparum Dd2 growth inhibitors, primary screen, SYBR Green fluorescence, single dose replicates | 72 h; active compounds read low | 94,000 tested, 2.3% active | activity change, % at 10 µM | AID 1159554, 2015; in the data active means activity change below about -80%; inconclusive means no clear call, values can overlap the other calls
C diff HTS – C. difficile growth inhibitors, primary screen, HTS | Clostridium difficile clinical isolate growth, OD600, 24 h; active compounds read low | growth activity, negative = inhibition, % at 16 µg/mL (by protocol) | 86,000 tested, 0.25% active;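 active means mean growth activity at or below -80% and every replicate also at or below -80%; inconclusive means mean at or below -80% but some replicate above -80%; inactive means mean growth activity above -80%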;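 further: 0% = DMSO wells and -100% = levofloxacin 16 µg/mL wells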
T cruzi growth-1 – T. cruzi intracellular proliferation inhibitors, primary screen, cell-based, beta-gal Tulahuen parasites, NIH3T3 host, luminescence; T. cruzi beta-gal in NIH3T3, GalScreen luminescence, 90 h; inhibition, % at 8.34 µM; 77,000 tested, 5.9% active; AID 624255, 2012;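 active means mean inhibition above about 93%, with at least 55% of replicates each passing it, limit read from the data, passing the limit was not always enough; inconclusive means only one of those two conditions holds; inactive means neither condition holds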
T cruzi growth-2 – T. cruzi intracellular proliferation inhibitors, confirmation, cell-based, NIH3T3 host, beta-gal parasite, luminescence, cherry-pick; shares compounds with T cruzi growth-1; T. cruzi beta-gal in NIH3T3, GalScreen luminescence, 90 h; inhibition, % at 8.35 µM; 5,600 tested, 72% active;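 active means mean replicate inhibition above about 95% and at least 55% of replicates individually reaching it, limit read from the data; inconclusive means only one of the two criteria is met; inactive means neither criterion is met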
T cruzi growth-3 – inhibitors of intracellular T. cruzi replication, confirmation, NIH3T3 host cells, beta-gal parasites, cherry-pick, set 2; shares compounds with T cruzi growth-1; T. cruzi beta-gal in NIH3T3, GalScreen luminescence, 90 h; inhibition, % at 2.09 µM; 5,600 tested, 21% active; AID 651740, 2012;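 active means mean inhibition above about 95%, with at least 55% of replicates also reaching it, limit read from the data; inconclusive means meets just one of the two conditions; inactive means meets neither condition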;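 further: plate controls were neutral control median for no effect and positive control median for full effect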
3T3 cytotox – cytotoxicity in mouse NIH/3T3 fibroblasts, confirmation, cytotoxicity control for T. cruzi proliferation inhibitor project, cell-based, cherry-pick, single point. shares compounds with T cruzi growth-1. AID 651742, 2012. cytotoxicity (signal decrease), % at 8.35 µM. NIH/3T3 viability, CellTiter-Glo ATP luminescence, 90 h. 5,600 tested, 14% active;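 active means mean signal decrease across replicates above about 35% based on untreated-well scatter, with enough replicates individually passing, limit read from the data; inconclusive means no rule stated though some were filed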;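 further: 0% = median of neutral control wells and 100% = median of positive control wells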
NIH3T3 tox 2 – NIH/3T3 fibroblast cytotoxicity, confirmation, cytotoxicity control, cell-based, cherry-pick, single point, set 2; shares compounds with T cruzi growth-1; inhibition, % at 24.9 µM; AID 651744, 2012; NIH/3T3 viability, CellTiter-Glo ATP luminescence, 90 h; 5,600 tested, 56% active;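 active means mean loss of cell viability signal at or above a set limit, and enough replicates individually reaching it; inconclusive means meets only the mean limit or only the replicate share; inactive means meets neither condition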;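 further: 0% = median of neutral control wells and 100% = median of positive control wells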
Numbers without * were called inactive.

Results for O=C1CNC[C@H]2[C@H](c3ccc(C#CC4CCCCC4)cc3)[C@H](CO)N12 ?
Pf Dd2 inh: -7.6; C diff HTS: 16.4

How did COc1ccc(C#Cc2cccc(-c3nc(C(=O)O)cc4c3[C@H](CCO)N(S(=O)C(C)(C)C)C4)c2)cc1OC (stereo partly drawn) do in these assays?
C diff HTS: -3.9; T cruzi growth-1: 59.5

Results for C[C@@H]1CN([C@@H](C)CO)C(=O)Cc2cc(NC(=O)CCC(F)(F)F)ccc2O[C@@H]1CN(C)C(=O)Nc1ccc(F)cc1 ?
Pf Dd2 inh: 14.6; C diff HTS: 1.0; T cruzi growth-1: 4.6

Results for N#C[C@@H]1[C@@H](c2ccc(-c3ccncc3)cc2)[C@@H](CO)N1C(=O)Cc1ccccc1 ?
Pf Dd2 inh: -53.4; C diff HTS: -3.0; T cruzi growth-1: inconclusive; T cruzi growth-2: -2.8; T cruzi growth-3: -125.1; 3T3 cytotox: 26.6; NIH3T3 tox 2: 28.4*

Results for CC(C)C#Cc1ccc2c(c1)O[C@@H](CN(C)Cc1cccnc1)[C@H](C)CN([C@@H](C)CO)S2(=O)=O ?
Pf Dd2 inh: -50.9; C diff HTS: 1.8; T cruzi growth-1: 107.1*; T cruzi growth-2: 99.2*; T cruzi growth-3: 92.3; 3T3 cytotox: 55.6*; NIH3T3 tox 2: 67.3*

Results for COc1ccc(S(=O)(=O)N(C)C[C@@H]2OCCCC[C@H](C)Oc3ccc(NC(=O)c4ccccc4)cc3C(=O)N([C@H](C)CO)C[C@@H]2C)cc1 ?
Pf Dd2 inh: -76.5; C diff HTS: 26.7; T cruzi growth-1: 85.9

How did CC=Cc1ccc2n(c1=O)C[C@@H]1[C@@H](CO)[C@H](C(=O)NCCc3ccncc3)[C@H]2N1CCC(F)(F)F (mixture of isomers) do in these assays?
T cruzi growth-1: 33.3

How did COc1ccc2c3c([nH]c2c1)[C@@H](CO)N(C(=O)Nc1ccc(F)cc1)CC31CCN(S(=O)(=O)c2cccc(C)c2)CC1 do in these assays?
Pf Dd2 inh: -41.8; C diff HTS: -7.5

Results for COc1ccc(S(=O)(=O)N(C)C[C@H]2OCCCC[C@@H](C)Oc3ccc(NS(=O)(=O)c4cn(C)cn4)cc3C(=O)N([C@H](C)CO)C[C@H]2C)cc1 ?
Pf Dd2 inh: -46.6; C diff HTS: -8.4; T cruzi growth-1: 55.8

Results for CCCN(C)C[C@@H]1Oc2cc(C#Cc3ccc(F)cc3)ccc2S(=O)(=O)N([C@@H](C)CO)C[C@H]1C ?
Pf Dd2 inh: -17.4; C diff HTS: 4.3; T cruzi growth-1: 93.7*; T cruzi growth-2: 104.7*; T cruzi growth-3: 39.8; 3T3 cytotox: 31.4; NIH3T3 tox 2: 106.2*

What do the screens show for `COc1cccc(NC(=O)N(C)C[C@H]2Oc3cc(-c4ccccc4OC)ccc3S(=O)(=O)N([C@@H](C)CO)C[C@H]2C)c1`?
Pf Dd2 inh: -5.0; C diff HTS: -4.4

How did C[C@@H]1CN([C@@H](C)CO)C(=O)c2cccc(NC(=O)Nc3ccccc3)c2O[C@@H]1CN(C)C(=O)Nc1cccc2ccccc12 do in these assays?
Pf Dd2 inh: -67.1; C diff HTS: 3.6; T cruzi growth-1: 69.5

Results for C[C@@H]1CCCCO[C@@H](CN(C)C(=O)Nc2ccc3c(c2)OCO3)[C@H](C)CN([C@H](C)CO)C(=O)c2cc(NC(=O)Nc3ccccc3)ccc2O1 ?
Pf Dd2 inh: -45.9; C diff HTS: -3.8; T cruzi growth-1: 94.7

How did CO[C@H]1CN(C)C(=O)c2ccc(NC(=O)NC(C)C)cc2OC[C@@H](C)N(Cc2ccccn2)C[C@H]1C do in these assays?
Pf Dd2 inh: -3.4; T cruzi growth-1: 109.0*; T cruzi growth-2: 53.1; T cruzi growth-3: -2.0; 3T3 cytotox: 6.1; NIH3T3 tox 2: -7.9

How did C[C@H](CO)N1C[C@H](C)[C@H](CN(C)Cc2ccc(C(=O)O)cc2)Oc2c(NS(=O)(=O)c3ccc(Cl)cc3)cccc2C1=O do in these assays?
Pf Dd2 inh: 1.3; C diff HTS: -3.3; T cruzi growth-1: 3.2

Results for C[C@@H]1CN([C@@H](C)CO)C(=O)c2cc(NC(=O)C3CCCCC3)ccc2O[C@@H](C)CCCCO[C@H]1CN(C)Cc1ccc(C(F)(F)F)cc1 ?
Pf Dd2 inh: -55.9; C diff HTS: 16.9; T cruzi growth-1: inconclusive; T cruzi growth-2: 88.8; T cruzi growth-3: 116.1*; 3T3 cytotox: 25.9; NIH3T3 tox 2: 7.1

What do the screens show for `Cc1ccccc1S(=O)(=O)N1CC[C@@H]2[C@H](CO)Nc3ccc(-c4cccc(F)c4)cc3[C@@H]21`?
Pf Dd2 inh: 16.9; C diff HTS: 1.1; T cruzi growth-1: 104.5*; T cruzi growth-2: inconclusive; T cruzi growth-3: 108.6*; 3T3 cytotox: 27.0; NIH3T3 tox 2: 104.1*

How did C[C@H](CO)N1C[C@H](C)[C@@H](CN(C)Cc2ccncc2)Oc2ncc(C#CC3CCCC3)cc2C1=O do in these assays?
Pf Dd2 inh: 2.6; C diff HTS: -5.2; T cruzi growth-1: -44.7

How did Cc1ccc(S(=O)(=O)N(C)C[C@H]2OCCCC[C@@H](C)Oc3ccc(NS(=O)(=O)c4ccc(Cl)cc4)cc3C(=O)N([C@H](C)CO)C[C@H]2C)cc1 do in these assays?
Pf Dd2 inh: -80.3*; C diff HTS: 5.4; T cruzi growth-1: 108.3*; T cruzi growth-2: 98.3*; T cruzi growth-3: 109.2*; 3T3 cytotox: -20.2; NIH3T3 tox 2: -8.8

What do the screens show for `O=S(=O)(c1ccccc1F)N1CC[C@@H]2[C@@H](CO)Nc3ccc(-c4cccc(F)c4)cc3[C@@H]21`?
Pf Dd2 inh: 13.4; C diff HTS: -2.2; T cruzi growth-1: 29.3

Results for C[C@@H]1CN([C@@H](C)CO)C(=O)c2cc(NC(=O)C3CCCCC3)ccc2O[C@@H](C)CCCCO[C@H]1CN(C)Cc1ccc(C(=O)O)cc1 ?
Pf Dd2 inh: 17.6; C diff HTS: -0.5; T cruzi growth-1: 5.8

Screening results: PubChem, Broad Institute
